# Assay results: article PMC4336329 (PLoS ONE, 2015)
# Hit rate of the full screen: of about 310,000 compounds, about 14,000 (4.5%) showed an effect of 50% or more. The effect is printed as a negative number. The sample as a whole holds a higher share of strong results than the screen did.
# Biological target: human ether-à-go-go-related gene (hERG) potassium channel (human, UniProt Q12809)
# Assay: primary screen, population patch clamp on CHO cells stably expressing hERG; higher = less effect of the substance
# 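Further: peak tail current of the secondary pulse compared with the same well before compound.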
# Chain of human ether-à-go-go-related gene (hERG) potassium channel (Q12809 whole entry, looked up): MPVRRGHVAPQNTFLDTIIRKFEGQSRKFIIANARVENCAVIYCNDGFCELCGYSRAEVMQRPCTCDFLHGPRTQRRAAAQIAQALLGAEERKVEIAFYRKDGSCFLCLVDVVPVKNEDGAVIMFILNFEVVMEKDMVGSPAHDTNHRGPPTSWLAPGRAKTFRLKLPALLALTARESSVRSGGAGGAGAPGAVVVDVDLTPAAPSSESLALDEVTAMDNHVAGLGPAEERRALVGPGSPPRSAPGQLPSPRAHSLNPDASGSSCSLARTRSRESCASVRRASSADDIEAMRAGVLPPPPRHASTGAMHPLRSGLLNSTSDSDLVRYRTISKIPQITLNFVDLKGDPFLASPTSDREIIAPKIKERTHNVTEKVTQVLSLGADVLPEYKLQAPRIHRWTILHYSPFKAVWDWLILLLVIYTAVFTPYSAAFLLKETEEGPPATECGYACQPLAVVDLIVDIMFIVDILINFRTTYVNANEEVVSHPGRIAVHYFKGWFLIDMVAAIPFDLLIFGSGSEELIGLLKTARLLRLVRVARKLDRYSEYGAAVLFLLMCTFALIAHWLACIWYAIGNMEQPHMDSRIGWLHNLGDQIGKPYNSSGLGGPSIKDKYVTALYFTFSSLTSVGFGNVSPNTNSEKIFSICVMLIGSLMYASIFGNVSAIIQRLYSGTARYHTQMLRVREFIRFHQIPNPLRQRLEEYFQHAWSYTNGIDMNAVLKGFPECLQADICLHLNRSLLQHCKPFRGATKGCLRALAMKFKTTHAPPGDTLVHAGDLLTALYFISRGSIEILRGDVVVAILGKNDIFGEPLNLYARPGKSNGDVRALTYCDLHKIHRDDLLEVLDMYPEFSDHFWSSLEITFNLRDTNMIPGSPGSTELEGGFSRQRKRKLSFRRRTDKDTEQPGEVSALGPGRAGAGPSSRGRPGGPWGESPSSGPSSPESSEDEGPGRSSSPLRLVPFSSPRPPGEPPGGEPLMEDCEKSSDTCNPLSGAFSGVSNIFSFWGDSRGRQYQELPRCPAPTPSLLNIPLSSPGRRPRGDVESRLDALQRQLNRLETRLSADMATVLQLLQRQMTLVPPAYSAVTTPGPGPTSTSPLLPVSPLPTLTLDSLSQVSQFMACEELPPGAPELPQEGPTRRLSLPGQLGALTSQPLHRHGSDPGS
row,Structure (SMILES),"hERG current change (%, negative = inhibition) at 10uM [%]"
1,Cc1ccc(S(=O)(=O)/C(C#N)=C/c2c(N3CC(C)OC(C)C3)nc3ccccn3c2=O)cc1 (stereo not shown),-46.3
2,CCOC(=O)C1(Cc2ccc(Cl)cc2)CCN(C(=O)c2cnc(C)cn2)CC1,-57.1
3,COc1ccc(-c2cn3cccc(C)c3n2)cc1F,-61.7
4,O=C(NCc1ccco1)/C(=C/C=C\c1ccccc1)NC(=O)c1ccc(Br)o1,-59.6
5,CC(=O)N/C(=C/c1ccc(OC(F)F)cc1)C(=O)O,3.4
6,O=C(Nc1ccc2c(c1)CCC2)c1cccs1,24.7
7,CS(=O)(=O)N1CCN(c2ccccc2NC(=O)c2ccc3ccccc3c2)CC1,-8.76
8,Cc1ccccc1C(=O)Nc1ccnn1C1CCN(C2CCSCC2)CC1,-49.5
9,COc1ccc(OC(C)C(=O)NCC2CCCO2)cc1 (stereo not shown),18.5
10,COc1ccccc1NC(=O)c1c(C)oc2c1CCCC2,4.78
11,O=C(COC(=O)CCNS(=O)(=O)c1cccc(C(F)(F)F)c1)NC(=O)NC1CCCCC1,-14.4
12,Cc1ccccc1C(=O)NC1CCN(CC(=O)Nc2ccccc2Cl)CC1,-14.4
13,Cc1c(C(=O)Nc2nnc(C3CC3)s2)oc2c(Cl)cccc12,8.02
14,Cc1ccc2c(c1)C1CN(C)CCC1N2S(=O)(=O)c1ccc(C(C)C)cc1 (stereo not shown),-73.4
15,CCCc1cc(=O)oc2cc(OCC(=O)N3CCN(Cc4ccc5c(c4)OCO5)CC3)ccc12,-57
16,Cc1ccc(/C=C2\SC(N3CCCCC3)=NC2=O)cc1,0.193
17,Cc1nn(Cc2c(Cl)cccc2Cl)c(C)c1NC(=O)/C=C/c1cnn(C)c1C,8.85
18,CCN(CC(=O)NCc1ccc(F)cc1)C(=O)c1cccnc1SC,-62.9
19,CCOc1ccc(-c2nc(C)c(C(C)=O)n2O)cc1,-0.685
20,Cc1c(Cl)cccc1-n1ccnc1SCC(=O)O,18.2
21,CN1CCN(C(=S)c2ccc(Br)cc2)CC1,-35.9

row,Structure (SMILES),"hERG current change (%, negative = inhibition) at 10uM [%]"
1,CCOC(=O)c1c(C)nc2ccccc2c1-c1ccccc1.Cl,-30.8
2,O=C(O)CC/C(=N/NC(=O)c1cccs1)c1ccccc1,6.16
3,Cc1cc(N2CCN(C)CC2)nc2ccccc12,-0.28
4,Cc1ccc(NCc2nnc(SCC(=O)Nc3nnc(C)s3)n2C)cc1,-1.72
5,CC(=O)NCC(=O)N1CCCC(C(=O)c2ccc3c4c(cccc24)CC3)C1 (stereo not shown),8.94
6,O=C(NC(=S)N1CCOCC1)c1ccc(F)cc1,24.4
7,Cc1cc(C(=O)C(C)OC(=O)C2=NNC(=O)CC2)c(C)n1-c1ccc(OC(F)F)cc1 (stereo not shown),-73.3
8,O=C(CNCC1(N2CCOCC2)CCCCC1)Nc1ccc(Cl)cc1,-78.8
9,Cc1ccc(C(=O)N2CCN(c3ncccn3)CC2)cc1,12.6
10,COc1ccccc1Cn1c(=S)[nH]c2ccccc2c1=O,32.7
11,O=c1cc(N2CCc3ccccc3C2)[nH]c(=O)n1-c1ccc(Cl)cc1,3.07
12,COc1ccc(OC)c(NC(=O)COc2ccc(S(=O)(=O)N3CCCC3)cc2)c1,-23.4
13,CC(=O)c1cc(F)ccc1OCC(=O)N1CCN(c2ccc(F)cc2)CC1,-58.2
14,Cc1ccc(S(=O)(=O)Nc2ccc3nc(-c4cccn4C)[nH]c3c2)cc1,-79.3
15,C=C1CCN([C@@H](CC(C)C)C(=O)N2CCOCC2)S(=O)(=O)c2ccccc21,13.3
16,Cc1ccc(S(=O)(=O)c2cc3c(=O)n4ccccc4nc3n(Cc3ccco3)c2=N)cc1,-11.2
17,COc1ccc(C(=O)NC2CC3CCCC(C2)N3Cc2ccccc2)cc1 (stereo not shown),-53.5
18,Cc1cc(N2CCC(C)CC2)nc2cccc(O)c12,-28.7
19,Cc1ccc(C(=O)NCC(=O)OCC(=O)c2ccc3c(c2)NC(=O)CO3)cc1C,-5.7
20,CCOC(=O)c1sc2nc(N3CCCC3)c3c(c2c1N)CC(C)(C)OC3,10.4
21,O=C1CC(c2ccccc2)SC(N(c2ccccc2)c2ccccc2)=N1 (stereo not shown),-0.167

row,Structure (SMILES),"hERG current change (%, negative = inhibition) at 10uM [%]"
1,CC(C)OCCCn1c(=O)c2ccccc2n2c(CCC(=O)N3CCN(c4ccccn4)CC3)nnc12,-71.1
2,Cc1ccc(OCC(=O)N2CCCC(CO)(CCOc3ccccc3)C2)cc1 (stereo not shown),-30.4
3,COCCCn1c(SCC(=O)Nc2oc(C)c3c(C)n[nH]c(=O)c23)nc2sc3c(c2c1=O)CCC3,-49.7
4,COc1ccc(CNC(=O)c2nn(C)c3c2CS(=O)(=O)c2ccccc2-3)cc1,-24.5
5,COc1ccc(S(=O)(=O)N2CCN(C(=O)COc3ccc(C)c(C)c3)CC2)cc1OC,-37.1
6,CCOC(=O)c1cccc(Nc2ncnc3ccc(C)cc23)c1,-59.3
7,CCCCn1c(SCC(=O)OCC)nc2c1c(=O)[nH]c(=O)n2C,-41.9
8,CCN1CCN(Cc2cccc(Oc3ccccc3)c2)CC1,-35.9
9,Cl.O=C(CN1CCN(c2ccc(F)cc2)CC1)NCc1cccs1,-15.4
10,O=C(Cc1ncc(C(F)(F)F)cc1Cl)N1CCN(c2ccc(F)cc2)CC1,-41.3
11,CCOCCCNC(C(=O)Nc1ccc(OC)c(Cl)c1)c1ccccc1 (stereo not shown),-35.1
12,COC(=O)C1C(O)=C(C=NCc2ccccc2)C(=O)CC1(C)C (stereo not shown),-5.13
13,O=C(COC(=O)c1ccc(F)cc1F)Nc1ncccn1,-3.24
14,COc1ccc(C(=O)N(C)Cc2ccccn2)cc1OC1CCN(C(C)C)CC1,9.45
15,O=C(c1ccco1)N1CCCN(Cc2nc(Cc3ccccc3)no2)CC1,-25.8
16,O=C([O-])/C=C1\CCCc2ccccc2C1O.[Na+] (stereo not shown),18.4
17,COc1ccc([N+](=O)[O-])cc1CSc1ccccn1,1.85
18,CCN1CCN(CCNC(=O)c2ccc(CS(=O)(=O)c3ccccc3C)o2)CC1,-1.23
19,CC(C)n1cnc2c(NCc3ccccc3)nc(NCc3ccccc3)nc21,0.281
